In PubChem BioAssay (EPA / NIEHS) one finds outcome and AC50 data, which are given here for 39 molecules.

Inconclusive results are not listed. The source made the active and inactive calls. Rule for the calls: active = hit-call score of the fitted dose curve at least 0.9, where 1 is the maximum; inconclusive = response in the unintended direction; inactive = score below 0.9.

Broad substrate specificity ATP-binding cassette transporter ABCG2 (Homo sapiens), sequence (Q9UNQ0 whole entry, looked up): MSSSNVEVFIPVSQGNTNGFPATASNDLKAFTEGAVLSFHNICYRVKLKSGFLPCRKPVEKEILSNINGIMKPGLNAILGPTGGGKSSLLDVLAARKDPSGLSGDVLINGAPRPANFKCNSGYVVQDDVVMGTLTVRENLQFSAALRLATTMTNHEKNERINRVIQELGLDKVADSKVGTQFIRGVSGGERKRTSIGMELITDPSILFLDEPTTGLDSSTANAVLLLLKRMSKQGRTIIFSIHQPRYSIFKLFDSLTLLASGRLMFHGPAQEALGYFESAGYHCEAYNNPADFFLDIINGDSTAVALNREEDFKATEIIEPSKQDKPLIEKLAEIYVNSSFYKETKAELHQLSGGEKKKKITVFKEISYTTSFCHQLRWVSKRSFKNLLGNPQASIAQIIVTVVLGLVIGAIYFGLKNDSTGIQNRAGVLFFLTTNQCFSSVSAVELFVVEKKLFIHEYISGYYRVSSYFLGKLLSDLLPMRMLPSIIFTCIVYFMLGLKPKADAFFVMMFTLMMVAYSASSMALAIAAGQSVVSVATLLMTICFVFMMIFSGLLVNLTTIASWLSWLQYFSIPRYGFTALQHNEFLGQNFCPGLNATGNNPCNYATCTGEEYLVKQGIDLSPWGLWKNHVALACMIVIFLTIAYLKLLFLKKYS

Read-out in this experiment: Broad substrate specificity ATP-binding cassette transporter ABCG2 (Homo sapiens) (UniProt Q9UNQ0)
As to the kind of experiment: CLD_ABCG2_24hr: CellzDirect (CLD) Gene Expression Assay for ABC Transporter (ABCG2) at 24 hours (AID 2283685). Here is the method:
CLD_24hr is a cell-based, multiplexed-readout assay that uses hepatocyte, a human liver primary cell, with measurements taken at 24 hours after chemical dosing in a 96-well plate.CLD_ABCG2_24hr is one of 16 assay component(s) measured or calculated from the CLD_24hr assay. It is designed to make measurements of mRNA induction, a form of inducible reporter, as detected with chemiluminescence signals by Quantitative Nuclease Protection Assay (qNPA) technology.Data from the assay component CLD_ABCG2_24hr was analyzed at the endpoint, CLD_ABCG2_24hr, in the positive analysis fitting direction relative to DMSO as the negative control and baseline of activity. Using a type of inducible reporter, gain-of-signal activity can be used to understand changes in the reporter gene as they relate to the gene ABCG2. Furthermore, this assay endpoint can be referred to as a primary readout. To generalize the intended target to other relatable targets, this assay endpoint is annotated to the transporter intended target family, where subfamily is ABC transporter.
Human hepatocyte cultures were treated daily for two consecutive days with fresh dosing solutions containing appropriate concentrations of the 320 ToxCast chemicals (chemical identities were blinded to CellzDirect and other ToxCast collaborators), vehicle control (0.2% DMSO), and positive control inducers as summarized in Table 1. Due to the large number of treatment groups and chemicals examined, the ToxCast chemicals were divided into two groups (spanning two independent cultures of hepatocytes from separate donor preparations (Hu778: ToxCast plates 1 and 2; Hu776: ToxCast plates 3 and 4). Each preparation of human hepatocyte cultures was treated with respective vehicle control, medium only control, set of six positive controls/reference chemicals for the five hepatic receptor pathways, and a subset of eight of the ToxCast chemicals (indoxacarb, pyrithiobac-sodium, norflurazon, cyhalofop-butyl, methomyl, thiram, acetochlor, and propiconazole). These replicate data, coupled with internal replicates designed within the blinded ToxCast chemical library, provided additional data to evaluate interindividual differences between hepatocyte preparations and their potential impact on chemical profiles.Cell morphology and integrity were evaluated using phase-contrast microscopy as an indicator of hepatocyte cell health (Tyson & Green, 1987). Cultures for each treatment group (i.e., media, vehicle [0.2% DMSO], positive control inducers [multiple concentrations], and the ToxCast chemicals [multiple concentrations]) were observed and cell morphology was assessed relative to vehicle control cultures at each harvest time point (0, 6, 24, or 48 h). […] Images were evaluated at the conclusion of the study to assess changes in cell integrity and account for the effects of chemical exposure on uncharacteristic changes in concentration-dependent gene expression profiles. The results from these determinations of apparent cytotoxicity were annotated (yes/no) alongside the corresponding qNPA data for reference.At the conclusion of each treatment period, hepatocyte cultures (96-well) were washed with 1 volume of HBSS, lysed by addition of 25 ul ArrayPlate lysis buffer (HTG, Tucson, AZ), and 70 ul/well of Denaturation Oil, denatured by incubation at 95C for 10 min, and frozen at approximately -70C until analysis by nuclease protection assay (qNPA) (Roberts et al., 2007). For qNPA analysis, cell lysates were thawed at 50C for approximately 30 min, qNPA probes were added, and samples were incubated at 95C for 10 min to begin the detection process by denaturing the target RNA, dissociating the duplexes and secondary structure hybridization. At the conclusion of the hybridization period, S1 nuclease reagent was added to each sample to digest all nonprotected nucleotides at 50C for 60-90 min. […]
As for `ClC1C(Cl)C(Cl)C(Cl)C(Cl)C1Cl` (centres undefined), the molecule was called inactive.

`CNC(=O)Oc1ccccc1OC(C)C`: the molecule was classed as inactive. Regarding `CCS(=O)(=O)c1cccnc1S(=O)(=O)NC(=O)Nc1nc(OC)cc(OC)n1`, the molecule was called inactive.

Consider `C[C@H]1[C@H](c2ccc(Cl)cc2)SC(=O)N1C(=O)NC1CCCCC1`, for which the molecule was classed as inactive. On to `CC[C@H](C)[C@H]1O[C@]2(C=C[C@@H]1C)C[C@@H]1C[C@@H](C/C=C(\C)[C@@H](O[C@H]3C[C@H](OC)[C@@H](O[C@H]4C[C@H](OC)[C@@H](O)[C@H](C)O4)[C@H](C)O3)[C@@H](C)/C=C/C=C3\CO[C@@H]4[C@H](O)C(C)=C[C@@H](C(=O)O1)[C@]34O)O2` (tested in a mixture with another compound), for which the AC50 (in general, the concentration giving half of the maximal activity seen) was 4.64 µM (active). As for `COc1nn(CSP(=S)(OC)OC)c(=O)s1`, the call was inactive. On the same count and under the same terms, to `O=C(O)C(F)(F)C(F)(F)C(F)(F)C(F)(F)C(F)(F)C(F)(F)C(F)(F)F` belongs “inactive”; to `O=[N+]([O-])c1c(Cl)c(Cl)c(Cl)c(Cl)c1Cl`, “inactive”; to `CCC(C)(C)C(=O)OC1=C(c2ccc(Cl)cc2Cl)C(=O)OC12CCCCC2`, “inactive”. Same read-out and setting: as for `CC(C)(C)C(O)/C(=C\c1ccc(Cl)cc1Cl)n1cncn1` (centres undefined), the entry is “inactive”; as for `CN1CSC(=S)N(C)C1`, “inactive”.

Take `OCCOc1ccccc1`: the outcome was inactive. Consider `COP(=S)(OC)Oc1ccc([N+](=O)[O-])cc1`, for which the result was inactive. The same measure, in the same setting: to `COc1cc(OC)nc(NC(=O)NS(=O)(=O)c2cc(NC=O)ccc2C(=O)N(C)C)n1` belongs “inactive”; to `CCCN(CCOc1c(Cl)cc(Cl)cc1Cl)C(=O)n1ccnc1`, “inactive”. Same read-out and setting: as for `O=[N+]([O-])/N=C1\NCCN1Cc1ccc(Cl)nc1`, the entry is “inactive”; as for `C#CCN1C(=O)COc2cc(F)c(N3C(=O)C4=C(CCCC4)C3=O)cc21`, “inactive”; as for `COC(=O)c1ccccc1S(=O)(=O)NC(=O)Nc1nc(C)nc(OC)n1`, “inactive”.

Regarding `CC(C)OC(=O)Nc1cccc(Cl)c1`, the result was inactive. On the same count and under the same terms, to `COP(=O)(OC)OC=C(Cl)Cl` belongs “inactive”. The same measure, in the same setting: as for `O=C(NC(=O)c1c(F)cccc1F)Nc1ccc(OC(F)(F)C(F)OC(F)(F)F)c(Cl)c1` (centres undefined), the entry is “inactive”. Take `CCN(CC)C(=O)SCc1ccc(Cl)cc1`: the molecule was called inactive. Same read-out and setting: to `O=C(O)COc1ccc(Cl)cc1Cl` belongs “inactive”. For the molecule `N#CN`, the molecule was called inactive.

Consider `CCOc1nc(NC)nc(NC(=O)NS(=O)(=O)c2ccccc2C(=O)OC)n1`, for which the outcome was inactive.

For `O=S1OCC2C(CO1)C1(Cl)C(Cl)=C(Cl)C2(Cl)C1(Cl)Cl` (centres undefined), the molecule was called inactive. On the same count and under the same terms, as for `CCOCN(C(=O)CCl)c1c(C)cccc1CC`, the entry is “inactive”; as for `O=C(O)CCCOc1ccc(Cl)cc1Cl`, “inactive”; as for `CCOC1Oc2ccc(OS(C)(=O)=O)cc2C1(C)C` (centres undefined), “inactive”. Still for that read-out and setting: to `COC(=O)c1ccccc1S(=O)(=O)NC(=O)N(C)c1nc(C)nc(OC)n1` belongs “inactive”; to `N#Cc1c(Cl)c(Cl)c(Cl)c(C#N)c1Cl`, “inactive”; to `CC(C)N(C(=O)COc1nnc(C(F)(F)F)s1)c1ccc(F)cc1`, “inactive”. Same read-out and setting: to `CCCN(CCC)c1c([N+](=O)[O-])cc(C(F)(F)F)cc1[N+](=O)[O-]` belongs “inactive”. As to `CC(C)(C)C(O)C(Oc1ccc(Cl)cc1)n1cncn1` (centres undefined), the result was inactive.

For `Clc1ccccc1-c1nnc(-c2ccccc2Cl)nn1`, the call was inactive.

As to `Cc1cc(C)nc(NC(=O)NS(=O)(=O)c2ccccc2C(=O)OC2COC2)n1`, the molecule was classed as inactive.

For `O=C1c2ccccc2C(=O)N1SC(Cl)(Cl)Cl`, the outcome was inactive. For `[2H]C1([2H])[n+]2ccccc2-c2cccc[n+]2C1([2H])[2H]`, the outcome was inactive.

Take `O=S(=O)(O)C(F)(F)C(F)(F)C(F)(F)C(F)(F)C(F)(F)C(F)(F)C(F)(F)C(F)(F)F`: the result was inactive.
